# According to PubChem BioAssay AID504339 (National Center for Advancing Translational Sciences (NCATS), 2011):
# About 17,000 (4.4%) of roughly 390,000 compounds were called active. A call without a number means that no potency is given here. About 8% were inconclusive and are not listed. The sample holds actives, similar compounds and a random draw of the others, so the mix is not that of the screen. The call rests on the fitted dose curve; in most records, active means well fitted inhibition curve with a large enough effect; inconclusive means small, poorly fitted or top-dose-only effect; inactive means no such curve, though single readings can be large or run the other way.
# Molecular target: Lysine-specific demethylase 4A (Homo sapiens) (UniProt O75164)
# Sequence (O75164 whole entry, looked up, the tested form may be a part): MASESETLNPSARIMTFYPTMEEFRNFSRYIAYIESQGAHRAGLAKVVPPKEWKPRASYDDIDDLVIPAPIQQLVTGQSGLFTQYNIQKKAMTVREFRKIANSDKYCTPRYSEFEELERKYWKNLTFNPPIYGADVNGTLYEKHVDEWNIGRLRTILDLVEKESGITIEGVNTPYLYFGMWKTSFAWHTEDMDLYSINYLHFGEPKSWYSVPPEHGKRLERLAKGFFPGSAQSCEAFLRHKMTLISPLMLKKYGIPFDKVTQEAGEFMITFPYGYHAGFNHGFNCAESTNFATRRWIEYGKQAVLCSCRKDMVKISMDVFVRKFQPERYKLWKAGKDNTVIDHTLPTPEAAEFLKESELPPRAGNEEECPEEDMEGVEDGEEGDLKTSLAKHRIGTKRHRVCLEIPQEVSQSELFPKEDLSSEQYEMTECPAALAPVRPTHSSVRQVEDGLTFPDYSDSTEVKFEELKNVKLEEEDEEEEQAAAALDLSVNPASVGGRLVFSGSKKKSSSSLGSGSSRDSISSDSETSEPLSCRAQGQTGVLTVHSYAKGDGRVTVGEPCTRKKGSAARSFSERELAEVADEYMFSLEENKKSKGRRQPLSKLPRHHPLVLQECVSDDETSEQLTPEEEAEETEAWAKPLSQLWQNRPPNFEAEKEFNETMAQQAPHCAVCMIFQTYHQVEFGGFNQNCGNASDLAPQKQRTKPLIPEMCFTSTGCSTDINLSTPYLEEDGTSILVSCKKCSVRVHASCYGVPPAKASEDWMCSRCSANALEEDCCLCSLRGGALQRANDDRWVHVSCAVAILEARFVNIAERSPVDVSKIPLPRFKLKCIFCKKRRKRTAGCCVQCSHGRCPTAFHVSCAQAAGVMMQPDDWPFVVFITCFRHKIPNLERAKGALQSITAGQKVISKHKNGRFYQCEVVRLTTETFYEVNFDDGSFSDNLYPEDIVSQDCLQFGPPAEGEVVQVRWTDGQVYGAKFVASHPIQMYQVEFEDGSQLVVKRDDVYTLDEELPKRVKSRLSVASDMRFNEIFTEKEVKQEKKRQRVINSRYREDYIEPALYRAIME
# Test: qHTS Assay for Inhibitors of JMJD2A-Tudor Domain; further: nearly all actives have a fitted effect of over 50% in size
# Details: AlphaScreen JMJD2A-Tudor / H3K4me3 peptide binding; series mostly up to 114 µM
# Potency means the concentration at half of the fitted maximal effect.
SMILES,Potency,"activity change, negative = inhibition"
CCc1cccc(NC(=O)Cn2nc(CC)n3c(cc4cc(C)ccc43)c2=O)c1,inactive,
CC(OC(=O)CN1C(=O)COc2ccccc21)C(=O)NCc1ccc(F)cc1 (centres undefined),inactive,
CCc1ccccc1NC(=O)N1CCC2(CC1)Oc1ccccc1C(=O)N2Cc1ccccc1F,inactive,
Cc1ccc(OCCOCCOc2ccc(Br)cc2/C=N\NC(=O)c2ccncc2)cc1,inactive,
COc1ccc(/C=C/c2nc(C#N)c(NCc3ccc(F)cc3)o2)cc1OC,inactive,
CCOc1ccc(-c2cc3nc(C4CCN(C(=O)OC(C)(C)C)CC4)c(C(=O)Nc4ccc(C(=O)OC)cc4)cn3n2)cc1,inactive,
CCOC(=O)c1ccc(NC(=O)CS(=O)(=O)c2cn(CC)c3ccccc23)cc1,79.4 µM (active),
COc1cc2c(=O)c(S(=O)(=O)c3ccc(C(C)C)cc3)cn(Cc3ccccc3C)c2cc1OC,inactive,
COc1ccc(S(=O)(=O)NCC(c2ccc(N(C)C)cc2)N2CCc3ccccc32)cc1OC (centres undefined),22.4 µM (active),
COc1ccc(C(=O)N/N=C(\C)CC(=O)Nc2ccc(Cl)cn2)cc1,inactive,
COc1ccc(NC(=O)CN(C)C(=O)c2cc(-c3ccc(C)o3)nc3ccccc23)cc1,89.1 µM (active),
O=C(Nc1nnc(C2CC(=O)N(c3ccc(Cl)cc3)C2)s1)c1ccco1 (centres undefined),inactive,
Cc1cccc(-n2cnc(C(=O)NNC(=S)Nc3ccccc3)c2)n1,35.5 µM (active),
COc1ccc(-n2c(=O)c3sc4ccccc4c3n(CC(=O)Nc3cccc(C)c3)c2=O)cc1,inactive,
CCOC(=O)C1CCN(CCC(=O)Nc2cccc(C)c2)CC1,inactive,
S=c1c2[nH]cnc2ncn1CCSc1ncnc2nc[nH]c12,12.6 µM (active),
COc1ccc(C(=O)CSc2c(C(C)C)cnc3c2c(=O)n(C)c(=O)n3C)cc1,inactive,
S=c1[nH]ccn1-c1ccc(Cl)cc1,10 µM (active),
O=C(CS(=O)(=O)c1cccc2nsnc12)N1CCN(c2cccc(Cl)c2)CC1,inactive,
COc1ccc(CNC(=O)C2CCCC2)cc1,inactive,
Cc1cccc(N2CCN(C(=O)c3ccccc3NC(=O)C3CCCCC3C(=O)O)CC2)c1 (centres undefined),inactive,
COc1ccc(C(=O)N2CCCCC2C(=O)Nc2ccc(-n3nc(C)cc3C)cc2)o1 (centres undefined),15.8 µM (active),
NS(=O)(=O)c1ccc(NC(=O)COc2ccc(S(=O)(=O)NC3CCCCC3)cc2)cc1,inactive,
C[C@@H]1O[C@@H](OC[C@H]2O[C@@H](Oc3c(-c4ccc(O)cc4)oc4cc(O)cc(O)c4c3=O)[C@H](O)[C@@H](O)[C@@H]2O)[C@H](O)[C@H](O)[C@H]1O,inactive,
COc1ccc(OC)c(NC(=O)C2CCCN(S(=O)(=O)c3ccc4c(c3)CCCC(=O)N4)C2)c1 (centres undefined),inactive,

SMILES,Potency,"activity change, negative = inhibition"
Cc1ccc(NC(=O)c2cc(-c3ccc(C)o3)nc3ccccc23)nc1,35.5 µM (active),
Cc1ccc2nc(NC(=O)c3nc(SCc4ccccc4F)ncc3Cl)sc2c1,inactive,
O=C(CCc1nc(CN2CCN(S(=O)(=O)c3ccc(F)cc3)CC2)no1)N1CCCCC1,inactive,
CC(N=Cc1nc(-c2ccccc2)oc1O)c1ccccc1 (centres undefined),79.4 µM (active),
COc1ccccc1NC(=O)Cn1cnc2ccc(S(=O)(=O)N3CCC(C)CC3)cc2c1=O,inactive,
CC(=O)Nc1ccc(N2C(=O)CC(Sc3nccc(C)n3)C2=O)cc1 (centres undefined),inactive,
CCN(CC)c1nc(C#N)nc(OC)n1,inactive,
COc1cc(C(=O)NCC(c2ccc(Cl)cc2)N2CCOCC2)cc(OC)c1OC (centres undefined),inactive,
Cc1ccccc1C(=O)Nc1nnc(S(=O)(=O)N(C)c2ccc(Cl)cc2)s1,inactive,
CCc1ccc(CNC(=O)C2CCN(c3nn4cc(-c5ccc(F)cc5)nc4s3)CC2)cc1,inactive,
CCn1c(SCc2cccc(C(=O)O)c2)nnc1-c1ccc(Cl)cc1,inactive,
Cc1cccc(N2CCN(C(=O)c3ccc4c(c3)CCN4S(=O)(=O)c3ccccc3)CC2)c1C,inactive,
Cc1oc2c(C)c3oc(=O)c(CC(=O)N[C@@H](CC(C)C)C(=O)N[C@@H](Cc4ccccc4)C(=O)O)c(C)c3cc2c1C,56.2 µM (active),
COc1cccc(NC(=O)c2ccc3nc(CCc4ccccc4)oc3c2)c1,inactive,
CCOC(=O)N1CCc2c(sc3c2c(=O)n(-c2ccc(CC)cc2)c(=O)n3C)C1,inactive,
COc1cccc(OCC(O)CNC(=O)c2oc3c(C)c(C)ccc3c2C)c1 (centres undefined),inactive,
Cc1nc([N+](=O)[O-])nn1C12CC3CC(CC(Br)(C3)C1)C2,56.2 µM (active),
COc1ccc(CCNc2nc3c(-c4cccc(F)c4)nnn3c3ccccc23)cc1OC,inactive,
CC(NS(=O)(=O)c1ccc(OCC(=O)N2CCCC2)cc1)c1ccccc1 (centres undefined),inactive,
Cc1cccc(NC(=O)CSCC(=O)Nc2nnc(C3CC3)s2)c1,inactive,
CCc1ccc(NC(=O)c2ccc(Cn3cc([N+](=O)[O-])cn3)cc2)cc1,inactive,
CCCSc1ncccc1C(=O)O,inactive,
CN(C)CCOCCOc1ccc(Cl)c2ccccc12,3.16 µM (active),
CCN(CC)S(=O)(=O)c1ccc(C(=O)N=c2sc3cccc(OC)c3n2C)cc1,inactive,
Cc1cccc(C)c1-n1ncc(C(=O)NCCCN2CCCCC2)c1C1CCN(C(=O)OC(C)(C)C)CC1,inactive,

SMILES,Potency,"activity change, negative = inhibition"
Cc1cc(/C=C2/SC(=O)N(CC(=O)OC(C)C)C2=O)c(C)n1C,inactive,
COCCCNC(=O)[C@H]1N2C(=O)c3ccccc3C2SC1(C)C (some centres undefined),22.4 µM (active),
CCS(=O)(=O)N1CCc2cc(C(=O)N3CCN(c4ccccc4OC)CC3)ccc21,inactive,
CCCCN(C)c1nnc(NC(=O)Nc2ccc(Br)c(C)c2)s1,inactive,
CCn1c(SCC(=O)NC2CCCC2)nnc1-c1ccoc1C,inactive,
Cc1ccc(S(=O)(=O)c2cn(Cc3ccccc3)c3cc(N4CCCC4)c(F)cc3c2=O)c(C)c1,inactive,
Cc1ccc(CCNC(=O)Cn2c(-c3cccs3)cc3cc(F)ccc32)cc1,inactive,
Cc1cc(C)c(NC(=O)CSc2nc3nccnc3c(=O)n2CCc2c[nH]c3ccccc23)c(C)c1,inactive,
CCCCOc1ccc(C(=O)N2CC(=O)Nc3ccc(Br)cc3C2c2ccc(F)cc2)cc1 (centres undefined),inactive,
COc1cc(C(=O)N(Cc2ccc(N(C)C)cc2)C2CCS(=O)(=O)C2)cc(OC)c1OC (centres undefined),,-6.11% [at 11.4 µM] (inactive)
O=C(NCC(c1ccco1)S(=O)(=O)c1cccs1)c1ccc(F)cc1 (centres undefined),inactive,
COc1cc(NS(=O)(=O)c2ccc3ccccc3c2)c2ncccc2c1,inactive,
O=C(CNC(=O)c1ccc2ccccc2c1)Nc1ncccc1O,79.4 µM (active),
Cc1cccc(NC(=O)Cn2nc(-c3ccc(Cl)cc3)c3ccccc3c2=O)c1,inactive,
CCOc1ccccc1NC(=O)c1ccc2c(c1)CCN2S(=O)(=O)c1ccc(C)cc1,inactive,
COc1cccc(NC(=S)NC(=O)c2c(Cl)c(C)nn2C)c1,89.1 µM (active),
O=C(CCC1N=C2c3ccccc3N=C(SCc3ccccc3F)N2C1=O)NCCc1ccccc1 (centres undefined),inactive,
Cc1ccccc1CSCCNC(=O)C1CCN(S(=O)(=O)Cc2ccccc2)CC1,inactive,
Cc1cc(C)nc(N/N=C/c2c(CO)cnc(C)c2O)n1,89.1 µM (active),
CCn1c(C(C)NC(=O)c2ccc(C)cc2)n[nH]c1=S (centres undefined),6.31 µM (active),
CCc1ccc(NC(=O)Cn2c(=O)n(CCC(=O)NCc3ccc4c(c3)OCO4)c(=O)c3ccccc32)cc1,inactive,
COc1ccc(CN2CCc3nc(Nc4ccccc4)ncc3C2)c(OC)c1OC,inactive,
CCCC(=O)N1c2ccc(-c3csc(N)n3)cc2CC1C (centres undefined),inactive,
O=c1cc(CSc2ncn[nH]2)[nH]c2ccc(F)cc12,inactive,
N#C/C(=C(\O)C(F)(F)F)c1nnc2n1CCCCC2,inactive,

SMILES,Potency,"activity change, negative = inhibition"
CC(OC(=O)c1ccc(Cl)cc1O)C(=O)NCCC1=CCCCC1 (centres undefined),inactive,
COc1ccc(CC(=O)Nc2c(C(N)=O)oc3ccccc23)cc1,inactive,
Cc1cccc(C)c1Nc1c(-c2ccccc2O)nc2ncccn12,inactive,
COc1ccc(N2CCN(S(=O)(=O)CCNC(=O)C(c3ccccc3)c3ccccc3)CC2)cc1,inactive,
Cc1nc2ccn(Cc3cccnc3)c(=O)c2cc1C(=O)N1CCN(c2ccccc2F)CC1,inactive,
O=S(=O)(NCCc1nnc2ccc(SCc3ccc(Cl)cc3Cl)nn12)c1ccccc1,inactive,
COc1cccc(NC(=O)c2csnn2)c1,inactive,
COc1ccc(C(=O)N2CCC(c3nc4ccccc4o3)CC2)cc1,inactive,
CCc1ccc(NC(=O)CCS(=O)(=O)c2cc3c(cc2Cl)NC(=O)CO3)cc1,inactive,
O=[N+]([O-])c1ccc(N(CCO)Cc2ccccc2)c([N+](=O)[O-])c1,inactive,
COc1ccccc1CCNC(=O)c1cccn1-c1nnc(N2CCCCC2)s1,inactive,
COc1ccc(C(=O)N(Cc2ccccc2)Cc2ccc(OC)c(COc3ccc(NC(C)=O)cc3)c2)c(O)c1,inactive,
Cc1ccc(-c2nnc(Nc3cccc(Br)c3)c3ccccc23)cc1S(=O)(=O)NCC1CCCO1 (centres undefined),inactive,
CCCCN(C(=O)C1CCC1)c1c(N)n(Cc2ccccc2)c(=O)[nH]c1=O,inactive,
COc1ccccc1/C=C/c1nc(C#N)c(NC(C)c2ccccc2)o1 (centres undefined),inactive,
CC(=O)N1CCCc2cc(S(=O)(=O)N3CCC(C(=O)NCc4ccc(F)cc4)CC3)ccc21,inactive,
O=C(CN1C(=O)COc2ccc(S(=O)(=O)N3CCOCC3)cc21)N1CCN(c2cccc(Cl)c2)CC1,inactive,
O=C(CSc1ncn[nH]1)Nc1ccnc2ccccc12,inactive,
CCN(CC(=O)NC1CCS(=O)(=O)C1)c1nc(-c2cccnc2)nc2ccccc12 (centres undefined),inactive,
CCN(c1ccc(Cl)cc1)S(=O)(=O)c1nnc(NC(=O)c2ccco2)s1,inactive,
CCN(CCCNC(=O)c1cc(Nc2ccc(OC)cc2)nc2ccccc12)c1cccc(C)c1,inactive,
CCC(Sc1nnc(-c2ccc(OC)cc2)c(-c2ccc(OC)cc2)n1)C(=O)NC1CCCCC1 (centres undefined),inactive,
CCOC(=O)c1[nH]cnc1C(=O)NC1CCCCC1,3.98 µM (active),
O=C(CN1CCCCCC1)NCCN1C(=O)S/C(=C\c2ccccc2Cl)C1=O,inactive,
